Shown are actives, neighbours in structure and some others; about 8.2% of the full set was active somewhere.
KB-3-1 tox – kills parental KB-3-1 adenocarcinoma cells; KB-3-1 viability, CellTiter-Glo ATP luminescence, 72 h; Potency, µM (titrated, usually from 46.1 µM), hits mostly cytotoxic; 1.4% of 400,000 active; further: on the % scale 0 is the no-effect control and ±100 the full control effect; nearly all actives have a fitted effect of over 60% in size
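Screening of KB-3-1 cells (DMEM, 10% FBS, phenol-red free) ran from lowest to highest compound concentration; after 72 h at 37 °C viability was read luminescently and curves fitted.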
MCF10A rerep – DNA re-replication induction in MCF 10a cells; MCF 10A DNA re-replication, Hoechst nuclear intensity, 48 h; Potency, µM (doses to about 46.1 µM), for the others: at the highest dose activity, positive = re-replication, usual class: activators; 2.9% of 350,000 active; AID 624296; further: % of control where 0% means no effect; nearly all actives have a fitted effect of over 50% in size
SW480 rerep – inducers of DNA re-replication in SW480 colon cancer cells. SW480 DNA re-replication, Hoechst DNA content imaging, 48 h. Potency, µM (doses to about 46.1 µM), without a hit: at the highest dose re-replication activation, most hits filed as activators. 1.8% of 340,000 active; further: % of control where 0% means no effect; nearly all actives have a fitted effect of over 55% in size
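Treated cells incubate 48 hr (37 C, 5% CO2), are stained 40 min with Hoechst, and nuclear fluorescence is enumerated; a rise in nuclei with high DNA signal marks re-replication.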
KB-V1 cytotox – KB-V1 MDR subline cytotoxicity. KB-V1 MDR cells viability, CellTiter-Glo, 72 h. Potency, µM (titrated, usually from 46.1 µM), actives largely listed as cytotoxic. 3.4% of 400,000 active. AID 1347076; further: on the % scale 0 is the no-effect control and ±100 the full control effect; nearly all actives have a fitted effect of over 60% in size
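Potencies derive from concentration-effect curves fitted to normalized luminescence (CellTiter-Glo) of KB-V1 cells treated for 72 h at 37 degrees C in phenol-red-free DMEM containing 10% FBS.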
ELG1 repair inh – ELG1-dependent DNA repair inhibition. HEK293T ELG1-luciferase reporter, luminescence, 16 h; DNA damage induced by 5-fluorouridine. Potency, µM (doses to about 46.1 µM), inactives show at the top dose activity change, negative = inhibition, most hits filed as inhibitors. 2.3% of 330,000 active. AID 504467; further: on the % scale 0 is the no-effect control and ±100 the full control effect; nearly all actives have a fitted effect of over 55% in size
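Overnight (16 hr) co-exposure of 2,000 cells/well to 5-fluorouridine and compound at 37 °C preceded detection. Luciferase was quantified via ONE-Glo luminescence; loss of signal denotes inhibition.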
An asterisk follows results filed as active; ! = not confirmed by another sample. The call rests on the fitted dose curve; in most records, active means well fitted curve in the direction sought with a large enough effect; inconclusive means small, poorly fitted or top-dose-only effect, or another doubt; inactive means no such curve, though single readings can be large; an effect the other way counts as inactive or inconclusive. Potency means the concentration at half of the fitted maximal effect.

COc1ccc(CC(=O)Nc2cccc(S(=O)(=O)N3CCCCCC3)c2)cc1OC was read as KB-3-1 tox 2.9µM*, MCF10A rerep -2%, SW480 rerep 5%, KB-V1 cytotox 1.8µM* and ELG1 repair inh -20%.
`NC(=O)C1(N2CCCCC2)CCN(S(=O)(=O)c2ccccc2)CC1` gave KB-3-1 tox inactive, MCF10A rerep 2%, SW480 rerep -4% and KB-V1 cytotox inactive.
For COC(=O)[C@@]12C[C@@H](CC(=O)N3CCC(c4ccccc4)CC3)C(=O)N(Cc3ccc4c(c3)OCO4)C1=CCC(C)(C)C2 the results were KB-3-1 tox inactive and KB-V1 cytotox inconclusive.
Screening O=C(NCc1cccc(C(F)(F)F)c1)c1cccc2c1C(=O)c1ccc(N3CCC(Cc4ccccc4)CC3)cc1S2(=O)=O returned KB-3-1 tox inactive, MCF10A rerep 5.8µM*, SW480 rerep 13%, KB-V1 cytotox inactive and ELG1 repair inh inconclusive.
For C/C(=N\NC(=O)CSCc1ccc([N+](=O)[O-])cc1)c1ccccc1O the results were KB-3-1 tox inactive, MCF10A rerep 0%, SW480 rerep inconclusive, KB-V1 cytotox 21µM* and ELG1 repair inh inconclusive.
O=C(NCC1CCCO1)c1cc(-c2ccccc2)nc2ccc(Br)cc12 (stereo unspecified) was read as KB-3-1 tox inactive, MCF10A rerep 14%, SW480 rerep -2%, KB-V1 cytotox inactive and ELG1 repair inh 2%.
For Cc1ccc(N(C)C(=O)Cn2cnc3onc(-c4ccc(F)cc4)c3c2=O)cc1C the results were KB-3-1 tox inactive and KB-V1 cytotox inactive.
For COc1cc2c(cc1OC)C(c1cc(C)ccc1C)CC(=O)N2 (stereo unspecified) the results were KB-3-1 tox inactive, MCF10A rerep 0.65µM*, SW480 rerep 0%, KB-V1 cytotox inconclusive and ELG1 repair inh 0%.
CC(C)c1ccc(/C=C/C(=O)NC(=S)Nc2ccc(CN3CCOCC3)cc2)cc1 was read as KB-3-1 tox inactive, MCF10A rerep 23µM*, SW480 rerep 23%, KB-V1 cytotox inconclusive and ELG1 repair inh inconclusive.
`CCOC(=O)C1CCN(C(c2cccnc2)c2c(NC(=O)c3ccco3)sc(C)c2C)CC1` (stereo unspecified) gave KB-3-1 tox 3.3µM*, MCF10A rerep inconclusive, SW480 rerep inconclusive, KB-V1 cytotox 2.9µM* and ELG1 repair inh 15µM*.
Cc1ccccc1NC(=S)N/N=C/c1ccc(O)cc1O was read as KB-3-1 tox inconclusive, MCF10A rerep 18%, SW480 rerep 19%, KB-V1 cytotox inactive and ELG1 repair inh inconclusive.
For CCOc1ccc(CCNC(=O)c2ccc(Cl)c(S(=O)(=O)N3CCOCC3)c2)cc1OCC the results were KB-3-1 tox inactive, MCF10A rerep inconclusive, SW480 rerep inconclusive, KB-V1 cytotox inconclusive and ELG1 repair inh 16µM*.
Screening COc1cc(C#Cc2c(-c3cncn3C)n(C)c3ccc(-c4cc(OC)c(OC)c(OC)c4)cc23)cc(OC)c1 returned KB-3-1 tox 12µM*, MCF10A rerep 0%, SW480 rerep inconclusive, KB-V1 cytotox inconclusive and ELG1 repair inh 5.2µM*.
Cc1cc(C)c(S(=O)(=O)N2CCN(C(=O)c3ccc(-n4cncn4)c([N+](=O)[O-])c3)CC2)c(C)c1 was read as KB-3-1 tox inactive, MCF10A rerep 6%, SW480 rerep -1%, KB-V1 cytotox inconclusive and ELG1 repair inh -7%.
COc1ccc(C)cc1NC(=O)Nc1cccc(OCc2cc(=O)n3ccc(C)cc3n2)c1 was read as KB-3-1 tox inactive and KB-V1 cytotox inactive.
For O=C(c1ccc(Oc2ccccc2)cc1)C1CCCN(C(=O)c2cnccn2)C1 (stereo unspecified) the results were KB-3-1 tox inactive, MCF10A rerep -3%, SW480 rerep -8%, KB-V1 cytotox inactive and ELG1 repair inh 21µM*.
Screening Cn1c(C(=O)NCCN2CCOCC2)cc2c(=O)n3ccccc3nc21 returned KB-3-1 tox inactive, MCF10A rerep inconclusive, SW480 rerep inconclusive, KB-V1 cytotox inactive and ELG1 repair inh 0%.
CCOc1ccc(NC(=O)/C=C/c2ccccc2)c([N+](=O)[O-])c1 was read as KB-3-1 tox inconclusive, MCF10A rerep -2%, SW480 rerep inconclusive, KB-V1 cytotox inconclusive and ELG1 repair inh inconclusive.
Screening O=C(NCc1cc2ccccc2[nH]1)C1CCC(=O)N(CCCN2CCCC2=O)C1 (stereo unspecified) returned KB-3-1 tox inactive, MCF10A rerep -2%, SW480 rerep inconclusive, KB-V1 cytotox inactive and ELG1 repair inh 5%.
Screening CCOc1ccc(-c2noc(CCCC(=O)NC3CCCC3)n2)cc1OC returned KB-3-1 tox inactive, MCF10A rerep 0%, SW480 rerep -9%, KB-V1 cytotox 8.2µM* and ELG1 repair inh -1%.
Screening CN(C)S(=O)(=O)c1cccc(NC(=O)c2ccc(N3CCOCC3)c([N+](=O)[O-])c2)c1 returned KB-3-1 tox inactive, MCF10A rerep inconclusive, SW480 rerep 1%, KB-V1 cytotox inactive and ELG1 repair inh 18µM*.
`COC(=O)Nc1nc(C)c(C(=O)c2ccccc2)s1` gave KB-3-1 tox inconclusive, MCF10A rerep 9.2µM*, SW480 rerep 15µM*, KB-V1 cytotox 7.3µM* and ELG1 repair inh 0%.
COc1cc2c(cc1OC)C(C1C(=O)CC(C)(C)CC1=O)N(C(=O)CCl)CC2 (stereo unspecified) was read as KB-3-1 tox inactive, MCF10A rerep 4%, SW480 rerep -7%, KB-V1 cytotox inactive and ELG1 repair inh 6%.
For COc1ccc(NC(=O)/C(C#N)=C\c2cc(C)n(-c3ccc4c(c3)OCO4)c2C)cc1 the results were KB-3-1 tox inconclusive, MCF10A rerep 5.2µM*, SW480 rerep 10µM*, KB-V1 cytotox 2.1µM* and ELG1 repair inh -22%.
`COc1ccc(-c2csc(C(NC(C)=O)c3ccccc3)n2)cn1` (stereo unspecified) gave KB-3-1 tox inactive and KB-V1 cytotox inactive.
For COc1ccc(C(=O)NCC(c2cccs2)S(=O)(=O)c2cccs2)cc1 (stereo unspecified) the results were KB-3-1 tox inactive and KB-V1 cytotox inactive.
`O=C(Nc1ccc2c(c1)OCO2)Nc1nnc(-c2ccncc2)s1` gave KB-3-1 tox inactive and KB-V1 cytotox inactive.
Screening Cc1ccc(-n2nc(C)c3c(C(=O)OCC(=O)N(C)C4CCS(=O)(=O)C4)cc(-c4ccccc4)nc32)cc1 (stereo unspecified) returned KB-3-1 tox inactive, MCF10A rerep 21µM*!, SW480 rerep 4%, KB-V1 cytotox inactive and ELG1 repair inh -25%.
For CCOc1ccc(N(CC)C(=O)CCNC(=O)Cn2ccc3ccccc3c2=O)cc1 the results were KB-3-1 tox inactive, MCF10A rerep 0%, SW480 rerep -1%, KB-V1 cytotox 23µM* and ELG1 repair inh -4%.

Assay outcomes from PubChem BioAssay.
